# Data taken from PubChem BioAssay (EPA / NIEHS).
# Where “and” joins values, the source holds several entries; their conditions need not be identical. Equal values may be shown once. Records with an inconclusive call do not appear. More than one record can exist for a structure, and the calls need not agree. Calls of active or inactive are those of the source. The calls were made as follows: active = hit-call score of the fitted dose curve at least 0.9, where 1 is the maximum; inconclusive = response in the unintended direction; inactive = score below 0.9.
# Target: Retinoic acid receptor RXR-alpha (Homo sapiens) (UniProt P19793)
# Assay: OT_NURR1_NURR1RXRa_0480: Odyssey Thera (OT) 8-hour HEK293T Protein Complementation Assay for Nurr1/retinoid X receptor (RXR) (AID 2283385)
# Method: OT_NURR1_NURR1RXRa_0480 is a cell-based assay that uses HEK293T, a human kidney cell line, with measurements taken at 8 hours after chemical dosing in a 384-well plate.OT_NURR1_NURR1RXRa_0480 is one of one assay component(s) measured or calculated from the OT_NURR1_NURR1RXRa_0480 assay. It is designed to make measurements of protein fragment complementation, a form of binding reporter, as detected with fluorescence intensity signals by Protein-fragment Complementation technology.Data from the assay component OT_NURR1_NURR1RXRa_0480 was analyzed into 1 assay endpoint. This assay endpoint, OT_NURR1_NURR1RXRa_0480, was analyzed in the positive analysis fitting direction relative to DMSO as the negative control and baseline of activity. Using a type of binding reporter, measures of receptor for gain-of-signal activity can be used to understand the binding at the pathway-level as they relate to the gene RXRA. Furthermore, this assay endpoint can be referred to as a primary readout, because the performed assay has only produced 1 assay endpoint. To generalize the intended target to other relatable targets, this assay endpoint is annotated to the nuclear receptor intended target family, where the subfamily is non-steroidal.
# Protein-fragment complementation assay, or PCA, is a method for the identification and quantification of protein-protein interactions. In the PCA, the proteins of interest ("bait" and "prey") are each covalently linked to fragments of a third protein (e.g. DHFR, which acts as a "reporter"). Interaction between the bait and the prey proteins brings the fragments of the reporter protein in close proximity to allow them to form a functional reporter protein whose activity can be measured.
# Retinoic acid receptor RXR-alpha (Homo sapiens), sequence (P19793 whole entry, looked up): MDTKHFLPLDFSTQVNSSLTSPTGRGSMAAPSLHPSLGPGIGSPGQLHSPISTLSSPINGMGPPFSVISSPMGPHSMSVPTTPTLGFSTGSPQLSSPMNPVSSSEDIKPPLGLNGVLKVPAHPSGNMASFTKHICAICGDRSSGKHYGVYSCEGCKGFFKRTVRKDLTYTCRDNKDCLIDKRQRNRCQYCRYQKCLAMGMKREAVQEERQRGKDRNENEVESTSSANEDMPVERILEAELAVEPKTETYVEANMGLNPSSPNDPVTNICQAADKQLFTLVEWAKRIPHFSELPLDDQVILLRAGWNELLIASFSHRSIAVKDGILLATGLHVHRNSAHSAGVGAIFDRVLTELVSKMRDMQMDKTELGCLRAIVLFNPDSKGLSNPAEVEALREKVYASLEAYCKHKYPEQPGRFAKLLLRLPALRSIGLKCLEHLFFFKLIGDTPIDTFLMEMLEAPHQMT
SMILES,outcome,AC50
Nc1c(Cl)cc([N+](=O)[O-])cc1Cl,inactive,
CCNc1nc(Cl)nc(NC(C)(C)C#N)n1,inactive,
CN(C)NC(=O)CCC(=O)O,inactive,
CC1(C(=O)Nc2ccc(O)c(Cl)c2Cl)CCCCC1,inactive,
CN(C)C(=O)Nc1cccc(C(F)(F)F)c1,inactive,
CCOP(=S)(OCC)Oc1ccc([N+](=O)[O-])cc1,inactive,
S=C1NCCN1,inactive,
CCOP(=S)(OCC)SCCSCC,inactive,
Cc1cc(C2CC2)nc(Nc2ccccc2)n1,inactive,
CCOP(=O)(NC(C)C)Oc1ccc(SC)c(C)c1 (stereo not given),inactive,
CON=C(C(=O)OC)c1ccccc1CON=C(C)c1cccc(C(F)(F)F)c1,inactive,17.4 µM (active)
CCOP(=S)(Oc1cnc(C(C)(C)C)nc1)OC(C)C (stereo not given),inactive,73.2 µM (active)
CN1COCN(Cc2cnc(Cl)s2)C1=N[N+](=O)[O-],inactive,
COc1cccc(C(=O)NN(C(=O)c2cc(C)cc(C)c2)C(C)(C)C)c1C,inactive,
CN(C)[C@@H]1C(=O)C(C(N)=O)=C(O)[C@@]2(O)C(=O)C3=C(O)c4c(O)cccc4[C@@](C)(O)[C@H]3[C@H](O)[C@@H]12,inactive,50 µM (active)
COP(=O)(OC)C(O)C(Cl)(Cl)Cl (stereo not given),inactive,
CC(COc1ccc(Oc2ccccc2)cc1)Oc1ccccn1 (stereo not given),inactive,63.2 µM (active)

SMILES,outcome,AC50
CSc1nc(NC(C)C)nc(NC(C)C)n1,inactive,
Nc1nc(N)nc(NC2CC2)n1,inactive,
CCCCOC(=O)[C@@H](C)Oc1ccc(Oc2ccc(C#N)cc2F)cc1,inactive,13.5 µM (active)
COc1cc(OC)nc(Sc2cccc(Cl)c2C(=O)O)n1,inactive,
CC(C)N(C(=O)SCC(Cl)=C(Cl)Cl)C(C)C,,74.3 µM (active) and 85 µM (active)
CCC(CC)Nc1c([N+](=O)[O-])cc(C)c(C)c1[N+](=O)[O-],inactive,
CCc1cccc(C)c1N(C(=O)CCl)C(C)COC (stereo not given),inactive,
CC(=NC#N)N(C)Cc1ccc(Cl)nc1,inactive,
C[Si](Cn1cncn1)(c1ccc(F)cc1)c1ccc(F)cc1,inactive,
CCCOc1nn(C(=O)NS(=O)(=O)c2ccccc2C(=O)OC)c(=O)n1C,inactive,
CSC1=N[C@@](C)(c2ccccc2)C(=O)N1Nc1ccccc1,inactive,
CCOP(=S)(OCC)OC(Cl)C(Cl)(Cl)Cl (stereo not given),inactive,80.9 µM (active)
COP(=O)(OC)SCn1c(=O)oc2cc(Cl)cnc21,inactive,
CC(Oc1cccc(Cl)c1)C(=O)O (stereo not given),inactive,
C#CC(C)(C)NC(=O)c1cc(Cl)cc(Cl)c1,inactive,
CNc1cnn(-c2cccc(C(F)(F)F)c2)c(=O)c1Cl,inactive,
CNC(=O)ON=C(C)SC,inactive,
